EP2 mod = modulates human prostaglandin E2 receptor EP2 signaling; 260,000 compounds, 0.83% hits; induction, % at 25 µM; AID 940; EP2-expressing cells, cAMP HTRF FRET, PGE2 co-stimulation;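 active means compounds whose cAMP rise, as percent of the full-agonist control response, exceeds 60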;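 further: rat C6 glioma line stably carrying human EP2 under a CMV promoter; the protocol text gives 20 µM as final concentration; 100% = response of wells given 1 µM PGE2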
Target sequence (P43116 whole entry, looked up): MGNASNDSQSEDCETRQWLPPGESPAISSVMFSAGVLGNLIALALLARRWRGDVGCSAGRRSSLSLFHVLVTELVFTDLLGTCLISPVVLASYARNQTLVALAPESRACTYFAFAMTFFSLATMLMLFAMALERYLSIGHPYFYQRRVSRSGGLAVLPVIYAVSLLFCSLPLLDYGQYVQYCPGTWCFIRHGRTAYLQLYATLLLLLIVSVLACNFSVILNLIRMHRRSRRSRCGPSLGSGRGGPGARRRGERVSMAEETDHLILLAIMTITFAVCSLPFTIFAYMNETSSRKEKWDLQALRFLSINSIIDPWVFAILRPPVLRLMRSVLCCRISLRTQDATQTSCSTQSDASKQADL
S1P3 antag = S1P3 (human) receptor antagonism | Q99500 | CHO S1P3 NFAT-BLA reporter, FRET fluorescence, antagonist mode | inhibition, % at 4.98 µM | 170,000 compounds, 0.27% hits;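 active means inhibition above the plate cutoff, the mean inhibition of test wells on that plate plus 3 SD, cut at about 28% in these data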;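 further: cells challenged with S1P at its EC80 of 0.8 µM; blue over green emission ratio from cleaved BLA substrate after 4 h stimulation; 0% = S1P-stimulated wells and 100% = unstimulated DMSO-only wells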
EP2 antag = blocks the human prostaglandin E2 receptor EP2. C6 glioma cells expressing human EP2, cAMP TR-FRET; cells stimulated with saturating PGE2. inhibition, % at 25 µM. 260,000 compounds, 0.52% hits. P43116;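 active means percent inhibition above 40 after rounding to a whole number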;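 further: rat C6 glioma host cells with rolipram phosphodiesterase inhibitor present; the protocol text gives 20 µM as final concentration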
KCC2 mod = KCC2 (human) Cl- transport modulation | B-score of Tl+ flux slope (higher = more flux/activation; lower = inhibition) at 10 µM | KCC2 cells, thallium flux FluoZin-2 fluorescence | Q9H2X9 | 190,000 compounds, 2.2% hits;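 active means thallium flux slope and its plate-corrected score both differing from the plate sample mean at a set confidence after two filtering rounds, in either direction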;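 further: slope of fluorescence scaled to starting intensity during 10 to 20 s after thallium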
KCC2 secondary = confirmation of human KCC2 transport modulators; shares compounds with KCC2 mod; 3,700 compounds, 15% hits; normalised thallium flux (F/F0 slope) at 10 µM; HEK293-KCC2, thallium flux, FluoZin2 fluorescence; active compounds read high;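 active means thallium flux slope above the same plate's solvent-only control mean plus 3 SD; inconclusive means the two replicate wells disagree; inactive means no significant difference from solvent-only control wells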
KCC2 bumet counter = bumetanide-insensitive thallium flux in KCC2 cells with ouabain, counter-screen. shares compounds with KCC2 mod. HEK293-KCC2 + bumetanide/ouabain, thallium flux FluoZin2; active compounds read high. normalized thallium flux at 10 µM. 3,700 compounds, 49% hits. AID 1714;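 active means thallium entry rate above the same plate's blocked-transporter control wells by more than 3 SD; inconclusive means the two repeat wells disagree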;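 further: raw slope of fluorescence over initial fluorescence between 10 and 20 s after thallium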
KCC2 secondary2 = confirmation of human KCC2 transport modulators | 3,700 compounds, 23% hits | shares compounds with KCC2 mod | normalized thallium flux at 10 µM | HEK293-KCC2, thallium flux FluoZin2 fluorescence; actives lie on both sides; F/F0 rise rate, 10–20 s post-thallium | AID 1715;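 active means thallium flux slope more than 3 SD above or below the plate's solvent-only control mean, mostly below; inconclusive means the two repeat wells disagreed; inactive means no significant shift from solvent-only controls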;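 further: raw slope with 0.1% DMSO as baseline and bumetanide as block control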
HEK counter1 = acts in parental HEK cells, KCC2 counter-screen. shares compounds with KCC2 mod. HEK293 parental cells, thallium flux FluoZin2, ouabain; baseline-ratio fluorescence slope, 10–20 s after thallium. thallium flux rate (normalised fluorescence) at 10 µM. 3,700 compounds, 46% hits. AID 1716;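 active means thallium flux rate significantly above the same plate's solvent-only control wells, beyond their mean plus 3 SD; inconclusive means the two replicate wells gave conflicting results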
KCC2 retest ouab = confirmation of human KCC2 modulators with ouabain; shares compounds with KCC2 mod; HEK293-KCC2, thallium flux FluoZin2 fluorescence; bidirectional: low = inhibitor, high = activator; raw Tl+ flux slope (below DMSO = inhibition, above = activation) at 10 µM; 3,700 compounds, 48% hits; AID 1717;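 active means thallium flux slope beyond 3 SD from same-plate DMSO control mean in most replicates, usually higher, sometimes lower; inconclusive means repeat tests gave conflicting results; inactive means no significant difference from controls in most replicates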;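 further: slope of initial-normalized fluorescence between seconds 10 and 20 after thallium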
HEK counter2 = counter-screen for KCC2 modulators: effect in parental HEK293 cells. shares compounds with KCC2 mod. thallium flux FluoZin-2 fluorescence slope. thallium flux slope at 10 µM. 3,700 compounds, 33% hits;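 active means thallium flux slope above the same plate's solvent-control mean plus 3 SD in both duplicate wells; inconclusive means duplicate wells that disagreed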;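 further: run without ouabain in cells lacking the KCC2 cotransporter; slope of fluorescence scaled to its starting value between 10 and 20 s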
* hit, by the source's call; u = inconclusive; x = no result given. Compounds with a hit are over-represented: about 3.1% of the library has one in this group of screens.

SMILES | EP2 mod | S1P3 antag | EP2 antag | KCC2 mod | KCC2 secondary | KCC2 bumet counter | KCC2 secondary2 | HEK counter1 | KCC2 retest ouab | HEK counter2
Nc1ncnc2c1nc(Br)n2[C@@H]1O[C@@H]2COP(=O)(O)O[C@H]2[C@H]1O | x | x | 4.0 | x | x | x | x | x | x | x
COc1ccccc1NC(=O)c1ccc(COc2ccccc2OC)o1 | -24.4 | 4.5 | 13.3 | -3.74* | 0.0054 | u | u | 0.00671 | u | 0.0105
CN(C)c1nc(=NCc2ccco2)ss1 | -45.3 | 2.3 | 9.8 | 44.8* | 0.0366* | 0.0597* | 0.0413 | u | 0.0517* | u
COc1ccccc1-n1c(SCC(=O)N2CCOCC2)nnc1-c1ccccc1O | -27.8 | x | 24.8 | x | x | x | x | x | x | x
CC1(C)C2CC=C(/C=N/NC(=S)Nc3cccnc3)C1C2 (configuration not stated) | -69.4 | -14.9 | 7.2 | 1.31 | x | x | x | x | x | x
N[C@@H](Cc1cc(I)c(Oc2ccc(O)c(I)c2)c(I)c1)C(=O)O | -22.2 | -27.5 | 7.1 | -2.17 | x | x | x | x | x | x
CCN(CC(=O)NC(C)(C)C)C(=O)COc1c(Cl)cc(Cl)c2ccc(C)nc12 | -8.9 | -7.5 | 11.4 | 88.2* | 0.02* | 0.113* | 0.0357 | u | 0.0898* | u
COc1ccc(C(=O)CSc2nnc(-c3ccccc3)o2)cc1 | 12.2 | -34.2 | 22.1 | -2.16 | x | x | x | x | x | x
O=C(COc1ccc(Cl)cc1)NNC(=O)c1ccccn1 | 27.5 | x | x | 4.44* | 0.01 | 0.0191* | 0.0338 | 0.0113* | 0.0245 | u
CCOC(=O)CNC(=O)CSc1nc2sc(C)c(C)c2c(=O)n1C | -4.8 | x | 15.4 | x | 0.00642 | 0.0185* | 0.0373 | 0.0174* | 0.0266* | 0.0209*
Cc1oc(-c2cc(F)ccc2F)nc1CN1CCN(c2cnccn2)CC1 | 4.1 | -2.5 | 6.9 | -5.04* | 0.0113 | 0.00604 | 0.0304 | 0.00758 | 0.0646 | u
O=c1c2ccc(Cl)cc2[nH]c(=S)n1Cc1cccnc1 | 4.1 | x | x | 3.56* | 0.0129* | 0.0297* | 0.0345 | 0.0153* | 0.0284 | 0.0115*
COc1ccc(C(=O)c2cn[nH]c2-c2cc(Cl)ccc2O)cc1 | -14.6 | 0.6 | 5.4 | -5.07* | 0.00993 | 0.00602 | 0.0329 | 0.0072 | 0.0221 | 0.0107
COc1ccc(O)c(C(=O)CC(=O)c2ccccc2C)c1 | 1.4 | 4.0 | 4.6 | 29* | 0.00544 | 0.0253* | u | 0.0181* | 0.0312* | 0.0216*
CCc1ccc(OCc2nnc(SCC(=O)Nc3cccc(C(=O)N4CCOCC4)c3)o2)cc1 | 18.6 | 4.5 | 5.2 | -3.38* | 0.00566 | 0.00455 | 0.0286 | 0.0072 | 0.0169 | 0.0103
CCSC1=N/C(=C\c2cccnc2)C(=O)N1c1ccccc1 | 26.1 | -0.2 | 1.7 | -0.877 | x | x | x | x | x | x
Cc1ccc(C)c(S(=O)(=O)N2CCC(c3nc4c(nnn4Cc4ccc(F)cc4)c(=O)[nH]3)CC2)c1 | 6.2 | -13.3 | 5.7 | -4.24* | 0.00887 | 0.00547 | 0.0285 | 0.00687 | 0.0163* | 0.0103
OCCOc1ccc(CN2CCC(O)(c3ccc(F)cc3)CC2)cc1 | -45.8 | x | x | x | x | x | x | x | x | x
O=C(O)c1ccc2c(c1)SC1=NS(=O)(=O)CCN12 | 8.1 | -6.5 | 7.8 | -0.0884 | x | x | x | x | x | x
O=C(Cn1cnc2c(nnn2Cc2ccc(F)cc2)c1=O)NC1CCCC1 | 13.2 | -23.5 | 9.4 | -1.33 | x | x | x | x | x | x

Assay outcomes: PubChem BioAssay, several laboratories
